Screen size: about 330,000 compounds; about 4,600 (1.4%) were called active. This excerpt belongs to a sample that is enriched for actives. Values without a mark were called inactive.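 The calls were made as follows: active = inhibition of 40% or more at the single tested concentration; inactive = the rest.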

The experiment can be described thus: growth inhibitors of isogenic TIM10 control yeast, primary screen, counter-screen for tim10-1 yeast inhibitor project, luminescence, uHTS (AID 463195).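 Also: wild-type TIM10 isogenic control strain grown at permissive 25 °C; 0% = DMSO yeast wells and 100% = minimal medium wells without yeast.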 As to conditions: S. cerevisiae TIM10 strain growth, BacTiter-Glo luminescence, 24 h; at 10 µM; stronger effect = higher value. On the technique in general: Counterscreens check selectivity or assay interference.
Usually inhibition stands for the relative decrease from the control value, in per cent. Take `O=C(COc1ccccc1Cl)Nc1ccccc1C(=O)NC1CC1`: the inhibition is 4.12%.

For the compound `S=C(NCC1COc2ccccc2O1)Nc1ccc(Br)cc1` (stereo unspecified), the inhibition is -1.91%.

Regarding `Cc1cccc([C@@H]2[C@@H]3C(=O)N(Cc4ccccc4)C(=O)[C@@H]3[C@]3(C)C(=O)N(c4ccc(Br)cc4)C(=O)N23)c1`, the inhibition is 4.22%.

Turning to `Cc1cc(C)nc(NS(=O)(=O)c2ccc(N/C=C\C(=O)c3cccs3)cc2)n1`, the inhibition was -1.27%.

As for `N#C/C(=C(\O)C(F)(F)F)c1nnc2n1CCCCC2`, the inhibition is -10.3%.

Regarding `Cn1c(CNC(=O)c2ccco2)nnc1SCC(=O)N1CCN(c2ccccc2)CC1`, the inhibition was 2.03%.

With `O=C(NCc1cccnc1)c1cn(-c2ccccc2)nc1-c1cccs1`, the inhibition was 2.96%.

Consider `Cc1cccc(N=Nc2c(O)[nH]c3ccc(F)cc23)c1`, for which the inhibition is 45% (active).

Turning to `O=C(CSCc1ccccc1)Nc1ccccc1`, the inhibition was -3.8%.

Turning to `C=CCNC(=O)COC(=O)CNC(=O)c1cc(Cl)cc([N+](=O)[O-])c1`, the inhibition is -0.359%.

For `Cn1nnc2cc(C(=O)NCCC3=CCCCC3)ccc21`, the inhibition is 9.76%.

In the case of `COc1cccc(CNc2nc(C(F)(F)F)nc3ccccc23)c1`, the inhibition was 44.2% (active).

`CCCCNC(=S)N/N=C1\CCCCc2ccccc21`: the inhibition is 48.2% (active).

As for `CC(=O)c1ccc(NC(=S)N(Cc2ccccc2)C(C)C2CC2)cc1` (stereo unspecified), the inhibition was 12.5%.

As for `COc1ccc(-c2cc3n(n2)CCc2nc4ccccc4n2-3)cc1`, the inhibition is 17.5%.

For the compound `CC(=O)Nc1ccc(S(=O)(=O)Nc2ccc(N3CCCCC3)cc2)cc1`, the inhibition is -2.15%.

In the case of `CC(Oc1cccc(NC(=O)c2cccs2)c1)C(=O)c1ccccc1` (stereo unspecified), the inhibition was 8.87%.

For the compound `COc1ccc(-c2nnc(SCC(=O)NC3CCCCC3)o2)cc1OC`, the inhibition is 3.73%.

For `CCOC(=O)c1cnn(Cc2ccccc2Cl)c1N`, the inhibition is 1.13%.

`Nc1ncnc2c1ncn2[C@@H]1O[C@H](CNS(=O)(=O)c2ccc(-c3ccno3)s2)[C@@H](O)[C@H]1O`: the inhibition is -1.72%.

As for `O=C(Oc1ccc([N+](=O)[O-])cc1)c1ccc2ccccc2n1`, the inhibition was 40.4% (active).

For the compound `CCOC(=O)NC(=O)/C(C#N)=C\c1ccccc1`, the inhibition was 15.6%.

As to `Cc1ccc(N2C(=O)CC(Sc3ncn[nH]3)C2=O)cc1` (stereo unspecified), the inhibition was 26.4%.

With `CC1=NN(c2ccc(Cl)c(C(=O)O)c2)C(=O)/C1=C/c1ccc(-c2ccccc2[N+](=O)[O-])o1`, the inhibition was 12.6%.

In the case of `CCc1ccc(C(=O)NN=C2CCCCCC2)s1`, the inhibition was -0.295%.

With `COc1ccc(N2CC(C(=O)NCCS(=O)(=O)N3CCN(c4ccccc4)CC3)CC2=O)cc1` (stereo unspecified), the inhibition was -13.2%.

With `Cc1cc(C)c(S(=O)(=O)c2ccccc2)c(OC(=O)c2c(F)cccc2Cl)n1`, the inhibition is 59.8% (active).

For `O=C(OCCOCn1cc(Br)c(=O)[nH]c1=O)c1ccccc1`, the inhibition was -12.6%.

As for `CCCCN(C(=O)/C=C/c1ccco1)c1c(N)n(CC(C)C)c(=O)[nH]c1=O`, the inhibition is -1.39%.

Take `O=C1[C@@H](c2ccccc2)[C@@H](c2ccccc2)N1c1cccnc1`: the inhibition is 63.5% (active).

As to `C/C(Cc1ccccc1)=N\NC(=O)CNC(=O)c1ccccc1Cl`, the inhibition was -5.47%.

For `Cc1ccc(N(CC(=O)NCC2CCCO2)C(=O)CNS(=O)(=O)c2ccc(Cl)cc2)cc1` (stereo unspecified), the inhibition was 11.1%.

For the compound `Cc1ccc(C(C[N+](=O)[O-])c2c(C)cc3ccccn23)cc1` (stereo unspecified), the inhibition is 21.6%.

For `Cc1nn(Cc2ccccc2)c(C)c1C(=O)N1CCN(CC(=O)Nc2ccccc2Cl)CC1`, the inhibition was 16.3%.

In the case of `Oc1cccc2ccc(/C=C/c3ccc(Br)s3)nc12`, the inhibition is 15.2%.

As to `NC(=O)c1ccsc1NC(=O)c1ccco1`, the inhibition is 8.27%.

For the compound `O=C(CN1CCN(S(=O)(=O)c2ccc(F)cc2)CC1)NC1CC1`, the inhibition is 0.605%.

For `CC(=O)Cc1nsc(NC(=O)c2ccc(COc3ccc(C)cc3)o2)n1`, the inhibition is 20.8%.

Consider `N#C/C(=C\c1ccc(O)c(O)c1)C(=O)NCc1ccccc1`, for which the inhibition is -1.33%.

Turning to `COc1cccc(OCc2cc(C(=O)N3CCN(C(=O)c4ccco4)CC3)no2)c1`, the inhibition is 97.6% (active).

Regarding `CC(C)n1c(O)c(N=Nc2ccccn2)c2ccccc21`, the inhibition is 3.1%.

Consider `COc1ccccc1CNS(=O)(=O)c1cc(C(=O)NCc2ccccn2)c(Cl)cc1Cl`, for which the inhibition is 3.96%.

Consider `CC(=O)c1c(C)n([O-])c2ccccc2[n+]1=O`, for which the inhibition is -2.57%.

With `CC(=O)c1cccc(NC(=S)N2CCN(S(C)(=O)=O)CC2)c1`, the inhibition is 13%.

For `CC(C)Oc1c(Br)cc(Br)cc1/C=N/NC(N)=S`, the inhibition was 51.7% (active).

On to `O=C(COC(=O)c1ccc(Cl)nc1)NCc1cccs1`, for which the inhibition is 7.82%.

For the compound `CN(C)Cc1c(O)ccc2occ(C(O)c3ccccc3)c12` (stereo unspecified), the inhibition is 9.39%.

In the case of `OC(c1ccccc1)C(CN1CCOCC1)c1ccccc1` (stereo unspecified), the inhibition was 3.43%.

Turning to `Cc1cc(C(F)(F)F)nc(SCC(=O)Nc2nccs2)n1`, the inhibition was 2.33%.

Take `CS(=O)(=O)N1CCN(CC(=O)NC2CCCC2)CC1`: the inhibition was 1.42%.

For the compound `CC(=NCc1ccc2c(c1)OCO2)C1=C(O)c2ccccc2C1=O`, the inhibition was 70.5% (active).

With `Cc1cc(Nc2ccccc2)n(C(=O)c2ccc(N)cc2)n1`, the inhibition was 57.7% (active).

On to `Cc1ccc(-n2cnc3ncnc(-c4ccccc4)c32)cc1`, for which the inhibition is -13%.

Consider `Cc1[nH]n(C)c(=O)c1N=Nc1ccc(S(C)(=O)=O)cc1`, for which the inhibition was 6.98%.

As to `O=C(NCCN1C(=O)S/C(=C\c2cccnc2)C1=O)c1ccc(S(=O)(=O)N2CCCC2)cc1`, the inhibition was 2.86%.

On to `O=C(COC(=O)c1ccccc1)c1ccc2c(c1)OCCO2`, for which the inhibition was 3.76%.

`CCOCCCn1c(SCC(=O)Nc2cc(OC)ccc2OC)nc2ccccc2c1=O`: the inhibition is 11.4%.

On to `Cc1cccc(-n2c(SCC(N)=O)nc3c(c2=O)C2(CCCCC2)Cc2ccccc2-3)c1`, for which the inhibition is 12.4%.

As to `COc1ccc(C(=O)COC(=O)c2ccc3ccccc3n2)cc1`, the inhibition is 37.3%.

`O=C(Nc1ccc(NC(=O)c2cccs2)cn1)c1ccco1`: the inhibition is 49.1% (active).

`C=C1CCN([C@@H](Cc2ccccc2)C(=O)N2CCOCC2)S(=O)(=O)c2ccccc21`: the inhibition is 1.68%.

Consider `CCc1ccc(C(CNc2nc(C(F)(F)F)nc3ccccc23)N(C)C)cc1` (stereo unspecified), for which the inhibition is 9.55%.

For `Cc1c(C(=O)OC(C)C)sc(NC(=O)c2cccnc2)c1C#N`, the inhibition is 6.36%.

For the compound `Cc1ccc(N(C(=O)c2sc(C)nc2C)C(C(=O)NC(C)(C)C)c2ccncc2)cc1` (stereo unspecified), the inhibition was -2.14%.

Regarding `COc1ccccc1CNC(=O)C1CCN(C(=O)[C@@H]2Cc3ccccc3CN2)CC1`, the inhibition is 6.93%.

As for `Oc1ccc(/C=N/N(Cc2ccccc2)c2ccccc2)cc1`, the inhibition is 46% (active).

For the compound `CCC1(CC)NC(=O)N(Cc2nc3ccccc3s2)C1=O`, the inhibition is 0.882%.

In the case of `c1ccc(-c2cn3c(n2)CCc2ccc4cccnc4c2-3)cc1`, the inhibition was 43.3% (active).

As to `CCN(Cc1ccccc1)S(=O)(=O)c1cc2c3c(c1)CCN3C(=O)CC2`, the inhibition is -18.1%.

On to `C/C(CC1CC(C)(C)OC1=O)=N/Nc1nc(-c2ccccc2)cs1` (stereo unspecified), for which the inhibition was 17.6%.

As to `O=[N+]([O-])c1cccc(Nc2c3ccccc3nc3ccccc23)c1`, the inhibition was 42.1% (active).

Turning to `Cc1ccc(C)c(OCCC(=O)OCC(=O)N2CCN(c3ccccc3)CC2)c1`, the inhibition was 5.69%.

On to `O=C(O)c1ccccc1N=N/C(=N/Nc1cc(S(=O)(=O)O)ccc1O)c1ccccc1`, for which the inhibition was 0.626%.

With `Cn1cnc([N+](=O)[O-])c1Sc1ccccc1`, the inhibition is 21.8%.

With `O=[N+]([O-])c1ccccc1/C=C/CN1CCC(O)CC1`, the inhibition is -13.6%.

Consider `S=C(Nc1cccc(Cl)c1)Nc1ccc2c(c1)OCCO2`, for which the inhibition is 20.4%.

On to `Cc1cc(C)nc(SCC(=O)N(C)C)n1`, for which the inhibition is -9.49%.

For `COC(=O)CNC(=O)C(CCSC)NC(C)=O` (stereo unspecified), the inhibition is -26.2%.

In the case of `CCOc1ccc(N2C(=O)Nc3ccccc3C2(O)C(=O)NCc2ccco2)cc1` (stereo unspecified), the inhibition is -6.83%.

Take `COc1cc(C(=O)NCC(=O)N2CC=C(c3ccccc3)CC2)cc(OC)c1OC`: the inhibition was 20.4%.

As to `OCC1(Cc2ccccc2C(F)(F)F)CCN(Cc2cccc3cnccc23)CC1`, the inhibition is -41.2%.

For `O=C(N/N=C\c1cccc(Br)c1)c1ccccc1-n1cccc1`, the inhibition is 51.9% (active).

Regarding `Cc1ccc(NC(=O)Nc2nnc(-c3ccncc3)s2)cc1`, the inhibition was 5.77%.

Turning to `COc1cc2ccccc2cc1C(=O)N1CCOCC1`, the inhibition is 5.86%.

As for `COc1nc(Oc2ccc(=O)n(C)n2)nc(N(C)C)n1`, the inhibition was -5.67%.

As to `O=c1c2c(-c3ccccc3)ccnc2[nH]n1-c1ccccc1`, the inhibition is -17.3%.

As to `Cc1cc(C)cc(NS(=O)(=O)Cc2ccccc2)c1`, the inhibition was -1.77%.

As to `Cc1nc(-c2ccc(Cl)cc2)sc1C1(C)CC(c2ccc(Br)cc2)=NO1` (stereo unspecified), the inhibition was 7.58%.

As to `O=C(CSc1ccc(-c2ccc(Br)cc2)nn1)NCC1CCCO1` (stereo unspecified), the inhibition is 15.2%.

`COc1ccc2[nH]cc(/C=C(/C#N)S(=O)(=O)c3ccccc3)c2c1`: the inhibition was 54.5% (active).

On to `COc1ccccc1CNC(=O)CCCNS(=O)(=O)c1cccc2nsnc12`, for which the inhibition is 0.215%.

Regarding `CC(C)N(Cc1ccccc1)C(=S)Nc1ccc(OC(F)F)cc1`, the inhibition is 44% (active).

As to `CCOC(=O)c1cnc(SCc2nc(N)nc(Nc3ccc(OC)cc3)n2)nc1N`, the inhibition was 15.4%.

As to `COC(=O)c1ccc(COc2cc([N+](=O)[O-])cc3cccnc23)cc1`, the inhibition was -32.2%.

Take `COc1ccc2c(c1)O/C(=C\c1ccccc1O)C2=O`: the inhibition is 23.8%.

Take `Cc1ccc(Nc2nc(Cl)c(C=O)s2)cc1`: the inhibition was 41.1% (active).
